Data from PubChem BioAssay (NCATS).
Inconclusive results are not listed. Values without a mark were called inactive. The source made the active and inactive calls. Calls follow the shape of the dose curve; as a rule, active = well fitted cell-killing curve with a large enough effect; inconclusive = small, poorly fitted or top-dose-only effect, or effect the other way; inactive = flat fitted curve, though single readings scatter.

Experiment: qHTS of pediatric cancer cell lines to identify multiple opportunities for drug repurposing: Confirmatory screen for Rh18 cells (AID 1347125); also: nearly all actives have a fitted effect of over 55% in size
Settings: Rh18 rhabdomyosarcoma cells, viability; series mostly up to 45.9 µM; activity change, negative = cytotoxic: at the top concentration
From the text: Drug repurposing or repositioning has been offered as a strategy for drug development in oncology programs. This approach has special potential for childhood cancers and other rare or orphan diseases, where the expected return on new drug development has been a disincentive to pharmaceuticals.
In this project we exploit the poly-pharmacology of drugs to discover new indications via phenotypic screening of a panel of 19 well-characterized cell lines derived from solid tumors seen in children and adolescents. The goal is to identify approved drugs with previously unrecognized anticancer properties that has the potential to reveal new mechanisms and biological processes involved in carcinogenesis or drug resistance. We employed a titration-based paradigm (quantitative high-throughput screening or qHTS), where all compounds were tested at multiple concentrations for their effect on cell viability. Concentration-response curves (CRCs) were derived directly from the primary screen, and both potency and efficacy values were used to identify compounds with robust bioactivity profiles. We screened the NIH Chemical Genomics Center (NCGC) Pharmaceutical Collection (NPC) and Mechanism Interrogation Plate (MIPE) small molecule collections of approved and investigational compounds against these cell lines; and measured metabolically active cells after 48 hours of compound treatment as a proxy for cell viability.
Assay Submitter: Nathalia J. Martinez, National Center for Advancing Translational Sciences, National Institutes of Health, Rockville, MD, USA; email: natalia.martinez@nih.gov
[1] Shen, M et al. Quantitative high-throughput phenotypic screening of pediatric cancer cell lines identifies multiple opportunities for drug repurposing. Oncotarget 2017 Dec 19;9(4):4758-4772. PMID 29435139.
The cells were obtained from University of North Carolina (UNC), Pediatric Preclinical Testing Program (PPT), and Coriell Institute (CI).
qHTS cell viability assay:
Cells were assayed in growth media at a density of 500-1,000 cells/well. Five microliters of cells were dispensed into 1,536-well, white, solid-bottom, TC-treated plates (Greiner Bio One) using a multidrop dispenser and incubated at 37 degrees C, 5% CO2, under a humidified atmosphere for 5 hours. Twenty-three nanoliters of compounds and controls (neutral control DMSO or positive control bortezomib at final concentration of 2.3 µM) were subsequently transferred by Kalypsys pintool. For primary screens, the MIPE collection was tested at 11-point dilutions (final concentrations range from 0.78 nM to 46 µM) and the NPC collection at 8-point dilutions (final concentrations range from 0.59 nM to 46 µM). Compounds tested in follow-up screens were assayed at 11-point dilutions. Cells were incubated for 48 hours, followed by addition of 3 µL of CellTiter-Glo (Promega). After a 15 min incubation at room temperature, samples were analyzed for luminescence intensity using a ViewLux High-throughput CCD imager equipped with clear filters.
% is scaled to controls: 0 for no effect and ±100 for the full control effect; potency is read from the fitted curve at half-maximal effect.

SMILES	activity change, negative = cytotoxic	Potency
O=C(c1cc(Cc2n[nH]c(=O)c3ccccc23)ccc1F)N1CCN(C(=O)C2CC2)CC1	-21.2%	
Nc1nc2[nH]cc(CCc3ccc(C(=O)N[C@@H](CCC(=O)O)C(=O)O)cc3)c2c(=O)[nH]1	-13.3%	
CNCc1ccc(-c2[nH]c3cc(F)cc4c3c2CCNC4=O)cc1	-2.97%	
CO[C@@H]1[C@H](N(C)C(=O)c2ccccc2)C[C@H]2O[C@]1(C)n1c3ccccc3c3c4c(c5c6ccccc6n2c5c31)C(=O)NC4		4.14 µM (active)
OC(CN1CCC(Cc2ccc(F)cc2)CC1)c1ccc(Cl)cc1 (centres undefined)	-6.73%	
CCN(CC)CCCC(C)Nc1ccnc2cc(Cl)ccc12 (centres undefined)	-4.36%	
COc1cc2nccc(Oc3ccc(NC(=O)NC4CC4)c(Cl)c3)c2cc1C(N)=O		14.7 µM (active)
Oc1cccc(-c2nc(N3CCOCC3)c3oc4ncccc4c3n2)c1		1.7 µM (active)
NC(N)=NC(=O)c1nc(Cl)c(N)nc1N	3.02%	
CC(C=CC1=C(C)CCCC1(C)C)=CC=CC(C)=CC(=O)O	-4.37%	
Cc1cn[nH]c1	-0.0033%	
CS(=O)(=O)c1ccc(C(=O)Nc2ccc(Cl)c(-c3ccccn3)c2)c(Cl)c1	-5.09%	
COc1ccc(-c2ccc3c(N4CCOCC4)nc(N4C[C@@H](C)O[C@@H](C)C4)nc3n2)cc1CO		1.31 µM (active)
C[C@]1(c2nc3c(C(N)=O)cccc3[nH]2)CCCN1	-6.37%	
CCC(C)n1ncn(-c2ccc(N3CCN(c4ccc(OC[C@H]5CO[C@](Cn6cncn6)(c6ccc(Cl)cc6Cl)O5)cc4)CC3)cc2)c1=O (some centres undefined)	-15.2%	
OC[C@H](Cc1ccccc1)Nc1nc(Oc2ccc3c(c2)CCC3)nc2c1ncn2Cc1ccc(-c2ccccc2)cc1	8.45%	
NC(=O)c1ccc(I)c([N+](=O)[O-])c1	-0.384% [at 95.5 µM]	
Cc1oncc1C(=O)Nc1ccc(C(F)(F)F)cc1	-23%	
COc1ccc(-c2oc3cc(OC)ccc3c2C(=O)c2ccc(C#N)cc2)cc1	-13.5%	
Cc1c(CN2CCN(C(=O)C(C)C)CC2)sc2c(N3CCOCC3)nc(-c3cnc(N)nc3)nc12		0.827 µM (active)
Nc1nc2c(ncn2COCCO)c(=O)[nH]1	2.34%	
COc1cc(Nc2ncc3c(n2)-c2ccc(Cl)cc2C(c2c(F)cccc2OC)=NC3)ccc1C(=O)O	-24.6%	
O=C(NOC[C@H](O)CO)c1ccc(F)c(F)c1Nc1ccc(I)cc1F	-4.16%	
NCCCC(N)(C(=O)O)C(F)F (centres undefined)	1.84%	
CN1CCN(CCCN2c3ccccc3Sc3ccc(C(F)(F)F)cc32)CC1		20.8 µM (active)
Cn1cnc2c(F)c(Nc3ccc(Br)cc3Cl)c(C(=O)NOCCO)cc21	-22.6%	
O=NN(CCCl)C(=O)NCCCl	-19.5%	
C#Cc1cccc(Nc2ncnc3cc(OCCOC)c(OCCOC)cc23)c1	-22.3%	
Nc1nc2ccc(OC(F)(F)F)cc2s1	-19.2%	
